# Reference: PubChem BioAssay AID720517 (National Center for Advancing Translational Sciences (NCATS), 2013)
# Records with an inconclusive call do not appear. Entries that show only a call come without a potency. Active and inactive are the calls of the source. Calls come from the whole dose curve; as a rule, active = well fitted activation curve with a large enough effect; inconclusive = small, poorly fitted or top-dose-only effect; inactive = flat fitted curve, though single readings scatter.
# Assay: qHTS for Inhibitors of Cell Surface uPA Generation: FP59 Counterscreen for Cherry-picked Compounds
# Conditions: FP59 anthrax toxin cytotoxicity counterscreen, cells; series mostly up to 115 µM
row,SMILES,Potency
1,COc1cccc(CNC(=O)C2CCCN(S(=O)(=O)c3ccc4c(c3)C(C)(C)C(=O)N4C)C2)c1 (configuration not stated),inactive
2,Cc1nc(C(=O)N2CCC(n3nccc3NC(=O)Nc3ccccc3Cl)CC2)cs1,inactive
3,O=C(COc1cc2oc(=O)cc(-c3ccccc3)c2cc1Cl)NC(Cc1c[nH]c2ccc(O)cc12)C(=O)O (configuration not stated),inactive
4,Cn1c(SCC(=O)NCCc2ccccc2)ncc(C(=O)Nc2ccc(F)cc2)c1=O,inactive
5,CCNc1nc(Nc2ccc(C)c(Cl)c2)c2cnn(C)c2n1,inactive
6,COc1ccc(C2=NOC(CNC(N)=S)C2)cc1 (configuration not stated),inactive
7,O=C1CC(/C=C/c2ccc(Cl)cc2)=Nc2ccccc2N1,inactive
8,COc1ccc(CC(=O)Nc2nc(C)cs2)cc1OC,inactive
9,COc1ccccc1CCNC(=O)C(=O)NCC1OCCN1S(=O)(=O)c1ccc(OC)c(OC)c1 (configuration not stated),inactive
10,Cc1ccc(C(=O)NNC(=O)CNc2cccc(Cl)c2)cc1,inactive
11,CCOc1ccc(Cl)cc1/C=N/NC(=O)c1ccccc1,inactive
12,CSCC[C@H](NC(=O)[C@H](Cc1ccccc1)n1c(=O)[nH]c2ccccc2c1=O)C(=O)N1CCC[C@@H]1C(=O)O,inactive
13,CCC(COC)NC(=O)CCc1nnc(Cc2c[nH]c3ccccc23)o1 (configuration not stated),inactive
14,O=C(/C=C/c1cccc(Oc2ccccc2)c1)N1CCOCC1,inactive
15,COc1ccc(NC(=O)CCNS(=O)(=O)c2ccccc2F)cc1S(=O)(=O)N1CCOCC1,inactive
16,CCOCCOc1cc(NCc2ccccc2)c2ncn(C(C)C)c2c1,inactive
17,CC(C)(C)OC(=O)C[C@@H]1C/C=C\C[C@@H](CC(=O)N(CCO)Cc2ccccc2)C(=O)N[C@H](Cc2c[nH]c3ccccc23)COC1=O,inactive
